Laboratory results reported in PubChem BioAssay (NCATS).
Inconclusive results are not listed. Calls of active or inactive are those of the source. Calls come from the whole dose curve; as a rule, active = well fitted curve in the direction sought with a large enough effect; inconclusive = small, poorly fitted or top-dose-only effect, or another doubt; inactive = no such curve, though single readings can be large; an effect the other way counts as inactive or inconclusive.

Assays:
[1] = NS1 protein of Zika virus - qHTS assay to identify small molecule inhibitors in human HEK 293 cells (AID 1347053); note: series mostly up to about 46 µM; nearly all actives have a fitted effect of over 55% in size
How it was run: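 Following 20 h seeding, HEK 293 cells took compound, then 1 h later ZIKV MR766 (MOI = 0.5). Incubation ran 24 h at 37 C before TR-FRET detection of NS1; a drop in signal indicates inhibition.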

[2] = qHTS of pediatric cancer cell lines to identify multiple opportunities for drug repurposing: Primary screen for TC32 cells (AID 1347089); note: nearly all actives have a fitted effect of over 60% in size
How it was run: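 TC32 cells, 500-1,000/well in growth medium, compound-treated 48 h at 37 °C; viability from CellTiter-Glo luminescence. Primary screen: MIPE 11-point (0.78 nM–46 µM final), NPC 8-point (0.59 nM–46 µM final); confirmatory at 11-point dilutions.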

[3] = qHTS of pediatric cancer cell lines to identify multiple opportunities for drug repurposing: Primary screen for DAOY cells (AID 1347090); note: series mostly up to about 46 µM; nearly all actives have a fitted effect of over 55% in size
How it was run: (§1)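 Cell viability, CellTiter-Glo luminescence; 500-1,000 cells/well, 8- or 11-point titration, 48 h compound exposure at 37 degrees C, 5% CO2. Controls: DMSO neutral, bortezomib 2.3 µM final as positive.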

[4] = qHTS of pediatric cancer cell lines to identify multiple opportunities for drug repurposing: Primary screen for SJ-GBM2 cells (AID 1347091)
How it was run: as §1

[5] = qHTS of pediatric cancer cell lines to identify multiple opportunities for drug repurposing: Primary screen for A673 cells (AID 1347092); note: nearly all actives have a fitted effect of over 45% in size
How it was run: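 A673 cells (500-1,000 cells/well) were treated 48 hours at 37 degrees C with compounds at 11-point (0.78 nM to 46 µM) or 8-point (0.59 nM to 46 µM) dilutions. Viability read by CellTiter-Glo luminescence; concentration-response curves fitted.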

[6] = qHTS of pediatric cancer cell lines to identify multiple opportunities for drug repurposing: Primary screen for SK-N-MC cells (AID 1347093); note: series mostly up to about 46 µM
How it was run: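 Metabolically active cells were quantified by ATP-dependent luminescence (CellTiter-Glo, 15 min at room temperature) following 48 h treatment. Cells had been plated at 500-1,000 per well and settled for 5 h beforehand.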

[7] = qHTS of pediatric cancer cell lines to identify multiple opportunities for drug repurposing: Primary screen for BT-37 cells (AID 1347094); note: series mostly up to about 57 µM
How it was run: (§2)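 Plated cells (500-1,000 per well, growth media) were allowed to settle for 5 hours, treated with compound dilutions for 48 hours, then lysed with CellTiter-Glo for 15 min at room temperature before luminescence reading.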

[8] = qHTS of pediatric cancer cell lines to identify multiple opportunities for drug repurposing: Primary screen for NB-EBc1 cells (AID 1347095)
How it was run: as §2

[9] = qHTS of pediatric cancer cell lines to identify multiple opportunities for drug repurposing: Primary screen for U-2 OS cells (AID 1347096); note: nearly all actives have a fitted effect of over 50% in size
How it was run: (§3)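 Cells (500-1,000/well) rested 5 h, then received compounds for 48 h; metabolically active cells were measured by CellTiter-Glo luminescence. Final concentrations spanned up to 46 µM (MIPE, 11-point) or 0.59 nM-46 µM (NPC, 8-point) in primary screens, 11-point in follow-ups.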

[10] = qHTS of pediatric cancer cell lines to identify multiple opportunities for drug repurposing: Primary screen for Saos-2 cells (AID 1347097); note: nearly all actives have a fitted effect of over 40% in size
How it was run: as §2

[11] = qHTS of pediatric cancer cell lines to identify multiple opportunities for drug repurposing: Primary screen for SK-N-SH cells (AID 1347098); note: nearly all actives have a fitted effect of over 65% in size
How it was run: as §3

[12] = qHTS of pediatric cancer cell lines to identify multiple opportunities for drug repurposing: Primary screen for NB1643 cells (AID 1347099); note: nearly all actives have a fitted effect of over 50% in size
How it was run: as §2

[13] = qHTS of pediatric cancer cell lines to identify multiple opportunities for drug repurposing: Primary screen for LAN-5 cells (AID 1347100)
How it was run: as §3

[14] = qHTS of pediatric cancer cell lines to identify multiple opportunities for drug repurposing: Primary screen for BT-12 cells (AID 1347101); note: nearly all actives have a fitted effect of over 25% in size
How it was run: as §3

[15] = qHTS of pediatric cancer cell lines to identify multiple opportunities for drug repurposing: Primary screen for Rh18 cells (AID 1347102); note: nearly all actives have a fitted effect of over 65% in size
How it was run: as §3

[16] = qHTS of pediatric cancer cell lines to identify multiple opportunities for drug repurposing: Primary screen for OHS-50 cells (AID 1347103); note: nearly all actives have a fitted effect of over 40% in size
How it was run: as §3

[17] = qHTS of pediatric cancer cell lines to identify multiple opportunities for drug repurposing: Primary screen for RD cells (AID 1347104); note: nearly all actives have a fitted effect of over 55% in size
How it was run: as §2

[18] = qHTS of pediatric cancer cell lines to identify multiple opportunities for drug repurposing: Primary screen for MG 63 (6-TG R) cells (AID 1347105); note: nearly all actives have a fitted effect of over 50% in size
How it was run: as §2

[19] = qHTS of pediatric cancer cell lines to identify multiple opportunities for drug repurposing: Primary screen for control Hh wild type fibroblast cells (AID 1347106);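 note: series mostly up to about 46 µM; a drop in luminescence marks cytotoxicity and a rise apparent proliferation; nearly all actives have a fitted effect of over 55% in size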
How it was run: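 Viability after 48 h compound treatment at 37C, 500-1,000 cells/well, read as ATP luminescence with CellTiter-Glo. Primary screens used 11-point (MIPE, 0.78 nM-46 µM) or 8-point (NPC, 0.59 nM-46 µM) final concentrations; follow-up screens used 11-point dilutions.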

[20] = qHTS of pediatric cancer cell lines to identify multiple opportunities for drug repurposing: Primary screen for Rh30 cells (AID 1347107); note: series mostly up to about 46 µM; nearly all actives have a fitted effect of over 75% in size
How it was run: as §3

Measured: Potency

CCCC(O)C(CC)CO (configuration not stated)
inactive: [1] | [2] | [3] | [4] | [5] | [6] | [7] | [8] | [9] | [10] | [11] | [12] | [13] | [14] | [15] | [16] | [17] | [18] | [19] | [20]

CC(=O)N1C[C@H](O)C[C@H]1C(=O)O
inactive: [1] | [2] | [3] | [4] | [5] | [6] | [7] | [8] | [9] | [10] | [11] | [12] | [13] | [14] | [15] | [16] | [17] | [18] | [19] | [20]

CCCCCC(N)=O
inactive: [1] | [2] | [3] | [4] | [5] | [6] | [7] | [8] | [9] | [10] | [11] | [12] | [13] | [14] | [15] | [16] | [17] | [19] | [20]

CC1(C)S[C@@H]2[C@H](N=CN3CCCCCC3)C(=O)N2[C@H]1C(=O)O
inactive: [1] | [2] | [3] | [4] | [5] | [6] | [7] | [8] | [9] | [10] | [11] | [12] | [13] | [14] | [15] | [16] | [17] | [18] | [19] | [20]

O=C(OOC(=O)c1ccccc1)c1ccccc1
inactive: [1] | [2] | [3] | [4] | [5] | [6] | [7] | [8] | [9] | [10] | [11] | [12] | [13] | [14] | [15] | [16] | [17] | [18] | [19] | [20]

COc1ccc(-c2cc(=O)c3c(O)cc(O[C@@H]4O[C@H](CO[C@@H]5O[C@@H](C)[C@H](O)[C@@H](O)[C@H]5O)[C@@H](O)[C@H](O)[C@H]4O)cc3o2)cc1O
inactive: [1] | [2] | [3] | [4] | [5] | [6] | [7] | [8] | [9] | [10] | [11] | [12] | [13] | [14] | [15] | [16] | [17] | [18] | [20]

C/C=C/C(=O)N(CC)c1ccccc1C
inactive: [1] | [2] | [3] | [4] | [5] | [6] | [7] | [8] | [9] | [10] | [11] | [12] | [13] | [14] | [15] | [16] | [17] | [18] | [19] | [20]

C1CCN2C[C@@H]3C[C@@H](CN4CCCC[C@@H]34)[C@H]2C1
inactive: [1] | [2] | [3] | [4] | [5] | [6] | [7] | [8] | [9] | [10] | [11] | [12] | [13] | [14] | [15] | [16] | [17] | [18] | [19] | [20]

COCC(=O)Nc1c(I)c(C(=O)NCC(O)CO)c(I)c(C(=O)N(C)CC(O)CO)c1I (configuration not stated)
inactive: [1] | [2] | [3] | [4] | [5] | [6] | [7] | [8] | [9] | [10] | [11] | [12] | [13] | [14] | [15] | [16] | [17] | [18] | [19] | [20]

Cc1ccc(S(=O)(=O)NC(=O)NC2CCCCCCC2)cc1
inactive: [1] | [2] | [3] | [4] | [5] | [6] | [7] | [8] | [9] | [10] | [11] | [12] | [13] | [14] | [15] | [16] | [17] | [18] | [19] | [20]

O=C(NCN1CCOCC1)c1cnccn1
inactive: [1] | [2] | [3] | [4] | [5] | [6] | [7] | [8] | [9] | [10] | [11] | [12] | [13] | [14] | [15] | [16] | [17] | [18] | [19] | [20]

O=C1c2ccccc2C(=O)C1c1ccc(Br)cc1
inactive: [1] | [2] | [3] | [4] | [5] | [6] | [7] | [8] | [9] | [10] | [11] | [12] | [13] | [14] | [15] | [17] | [18] | [19] | [20]

C[N+]1(C)CCCC(OC(=O)C(O)(c2ccccc2)c2ccccc2)C1 (configuration not stated)
inactive: [1] | [2] | [3] | [4] | [5] | [6] | [7] | [8] | [9] | [10] | [11] | [12] | [13] | [14] | [15] | [16] | [17] | [18] | [19] | [20]
